# Screening data deposited in PubChem by National Center for Advancing Translational Sciences (NCATS).
# G9a inh – qHTS Assay for Inhibitors of Histone Lysine Methyltransferase G9a; G9a H3K9 monomethylation, AlphaScreen, 2 h; Potency, µM (titrated, usually from 102 µM), for the others: at the top dose activity, negative = inhibition, actives largely listed as inhibitors; hit rate 8.8% among 350,000; AID 504332, 2011; also: % is scaled to controls: 0 for no effect and ±100 for the full control effect; nearly all actives have a fitted effect of over 75% in size
#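 AlphaScreen detection with an anti-monomethyl H3K9 antibody quantified product after a 2 h room-temperature reaction containing 500 nM biotinylated H3K9 peptide, 20 µM SAM and 20 nM enzyme, which had been preincubated 15 min with compound.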
# Sfp PPTase inh – qHTS Assay for Inhibitors of Bacillus subtilis Sfp phosphopantetheinyl transferase (PPTase). hit rate 3.5% among 310,000. Potency, µM, inactives show largest response in the series, negative = inhibition, actives largely listed as inhibitors. Biochemical Sfp PPTase activity, qHTS;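 also: the enzyme is Sfp with the accession as filed and its product quenches rhodamine fluorescence; 0% = enzyme reaction without inhibitor and -100% = no enzyme wells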
#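 Step 1, compound plus 15 nM Sfp-PPTase, 15 min, room temperature. Step 2, add rhodamine-CoA (5 uM) and BHQ-2-YbbR (12.5 uM). Step 3, read 525/598 nm fluorescence at 0 and 30 min.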
# HP1b binding inh – HTS for Inhibitors of HP1-beta Chromodomain Interactions with Methylated Histone Tails; Chromobox protein homolog 1 (Homo sapiens), P83916; AlphaScreen HP1-beta / biotin-H3K9me3 peptide binding; Potency, µM (series often up to 114 µM), for inactives: top-dose activity change, negative = inhibition, hits mostly inhibitors; hit rate 0.56% among 390,000; AID 540317, 2011; also: nearly all actives have a fitted effect of over 70% in size
#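 Compound inhibition of the preformed complex between 50 nM HP1-beta and 50 nM biotinylated H3K9me3 peptide was read by AlphaScreen. Buffer was PBS pH 7.4 with 0.01% Tween-20. Incubations ran 30 min at room temperature, with 10 ug/mL donor/acceptor beads.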
# JMJD2A Tudor inh – qHTS Assay for Inhibitors of JMJD2A-Tudor Domain | hit rate 4.4% among 390,000 | AlphaScreen JMJD2A-Tudor / H3K4me3 peptide binding | Potency, µM (titrated, usually from 114 µM), for the others: at the top dose activity change, negative = inhibition, most hits filed as inhibitors | AID 504339, 2011; also: % is scaled to controls: 0 for no effect and ±100 for the full control effect; nearly all actives have a fitted effect of over 50% in size
# BAZ2B block – qHTS Assay for Inhibitors of BAZ2B; Bromodomain adjacent to zinc finger domain protein 2B (Homo sapiens), Q9UIF8; AlphaScreen BAZ2B-H3K14Ac peptide displacement; Potency, µM (series often up to 114 µM), without a hit: top-dose activity change, negative = inhibition, usual class: inhibitors; hit rate 4.4% among 360,000; AID 504333, 2011; also: % is scaled to controls: 0 for no effect and ±100 for the full control effect; nearly all actives have a fitted effect of over 60% in size
#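 Complex of BAZ2B and biotin-H3K14Ac (50 nM apiece) forms over 30 min at RT, then faces library compounds up to 110 uM for another 30 min; AlphaScreen beads added, 20 min dark incubation, luminescence read.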
# * hit, by the source's call; ? = inconclusive; / = no result given; ! = not confirmed by another sample; [ ] = remark or other dose. Sampled rows, rich in hits. Any-hit rate of the full collection: about 12%. Calls follow the shape of the dose curve; as a rule, active = well fitted curve in the direction sought with a large enough effect; inconclusive = small, poorly fitted or top-dose-only effect, or another doubt; inactive = no such curve, though single readings can be large; an effect the other way counts as inactive or inconclusive. Potency is read from the fitted curve at half-maximal effect.
SMILES,G9a inh,Sfp PPTase inh,HP1b binding inh,JMJD2A Tudor inh,BAZ2B block
COc1ccc(C(C)=O)cc1Cc1c(O)[nH]c(=S)[nH]c1=O,8.91µM*,50.1µM*,-7.3%,?,-17.9%
CCc1ccc(N2NC(=O)/C(=C/C=C/c3ccco3)C2=O)cc1,8.91µM*,3.7%,-30.9%,?,?
C=C(C)C1CNC(C(=O)O)C1CC(=O)O (centres undefined),/,-29.1%,/,/,/
Cn1cc(C(=O)N2CCCCC2)c2ccccc21,36.7%,24.8%,11.9%,-3.5%,-4.7%
CCOC(=O)c1sc(/N=C/c2c(O)n(-c3cccc(C)c3)c(=O)[nH]c2=O)c(C#N)c1C,-20.1%[59 µM],?,?,50.1µM*,0.8%
N[C@]1(C(=O)O)CC[C@@H](C(=O)O)C1 (racemic),?,56.2µM*!,/,/,/
CC1=Nc2ccccc2/C1=C/c1c(O)n(C)c(=O)[nH]c1=O,/,11.6%,11.5%,-20.3%,-4.3%
COc1ccc(-n2c(O)c(/C=C3\C=Nc4ccc(Br)cc43)c(=O)[nH]c2=O)c(OC)c1,31.6µM*,-21.3%,5.3%,?,?
CCC12CN3CCN(CC(C3)/C1=N\O)C2,-2.7%[59 µM],16.7%,41.6%,-21.2%[11.4 µM],26.5%
c1ccc2c(CCNCc3ccc4c(c3)OCO4)c[nH]c2c1,?,35.5µM*,4.2%,?,?
CCOP(=S)(OCC)SCn1c(=O)oc2cc(Cl)ccc21,/,56.2µM*,/,/,/
Cc1ccc(CN2CCN(C)CC2)c(C)c1,13.6%[12.7 µM],13.4%,47.9%,3.2%,10.1%
O=C1NC(=S)NC(=O)C1=Cc1ccc(OCc2ccccc2)cc1,/,/,-9.5%,79.4µM*,/
CC1(C)Cc2c(sc3c2C(=O)NC(c2cccnc2)N3)CO1 (centres undefined),?,39.8µM*,28.9%,-19.4%,5.6%
O=C(O)COc1nc(Cl)c(Cl)cc1Cl,/,8.2%,/,/,/
c1ccc2c(CN3CCOCC3)c[nH]c2c1,12.7%,3.9%,33.9%,-2.6%,12.4%
CCCCCCCCOC(=O)c1ccccc1C(=O)OCCCCCCCC,110.6%[59 µM],-9.7%,/,/,/
COc1ccc(OC)c(-n2c(O)c(C=NCc3ccc4c(c3)OCO4)c(=O)[nH]c2=O)c1,-37.1%,4.8%,19.0%,-4.0%,-6.3%
CC(C)c1ccc2c(c1O)CCC1C3=C(CC[C@]21C)C(=O)OC3 (some centres undefined),/,0.7%,/,/,/
COc1ccc(-c2ccc(OC)c(OC)c2OC)cc1,/,/,53.6%,49.0%,/
O=C(c1ccccc1)N1CCC2(CC1)OCCO2,/,-4.5%,20.8%,-5.8%,0.6%
CN(C)C1(CNC(=O)c2ccc(Cl)c(S(=O)(=O)NCc3ccco3)c2)CCCCC1,0.3%[59 µM],16.5%,26.2%,-17.3%,-29.1%
Clc1ccc(CCC(Cn2ccnc2)Sc2c(Cl)cccc2Cl)cc1 (centres undefined),?,/,-12.6%,25.1µM*,?
CCN(CC)C(=O)c1ccc(NC(=O)CSc2nnnn2-c2cc(OC)ccc2OC)cc1,10.9%[12.7 µM],-5.3%,6.5%,-12.3%,2.6%
COc1ccc(OCC(=O)N2CCN(Cc3c[nH]c4ccccc34)CC2)cc1,3.55µM*,-14.6%,?,3.55µM*,/
SMILES,G9a inh,Sfp PPTase inh,HP1b binding inh,JMJD2A Tudor inh,BAZ2B block
Cc1cc(N)n(C2CCN(C)CC2)n1,14.1%,7.8%,16.6%,-5.2%,8.0%
Cc1ccc(-n2c(O)c(/C=C3/C(c4ccccc4)=Nc4ccccc43)c(=O)[nH]c2=O)cc1,35.5µM*,-23.5%,-30.5%,?,?
COC(=O)c1ccc(CN2CCN(Cc3ccccc3)CC2)cc1,-5.8%[59 µM],3.1%,4.0%,79.4µM*,-10.0%
CC(Cc1ccccc1)NC(=O)CN1CCCC1=O (centres undefined),?,4.3%,22.8%,2.1%,-19.1%
O=C1NC(=O)N(CC2CCCO2)C(=O)/C1=C/c1cccs1 (centres undefined),8.3%[12.7 µM],79.4µM*,28.3%,-25.7%,-4.1%
CCOc1ccc(CN(CCc2ccc3c(c2)OCO3)Cc2cccc(OC)c2)cc1,2.24µM*,/,?,6.31µM*,31.6µM*
CC[N+](C)(CC)CCCCOc1ccc2c(c1)C(=O)c1cc(OCCCC[N+](C)(CC)CC)ccc1-2,31.6µM*,14.1µM*,?,22.4µM*,?
O=c1[nH]sc2cc(F)ccc12,1.58µM*,3.16µM*,?,22.4µM*,44.7µM*
O=C1NC(=O)N(CCC2=CCCCC2)C(=O)/C1=C/c1cccs1,14.1µM*,-14.9%,5.5%,?,?
CCOc1ccc(Oc2nc(NCC(C)C)nc(N(C)C)n2)nn1,?,11.9%,18.8%,-9.7%,5.7%
C=CCn1c(O)c(C(C)=NCCCN2CCOCC2)c(=O)[nH]c1=O,/,0.2%,29.2%,-0.6%,-3.8%
COc1cc(/C=C2/C(=O)NC(=O)N(c3ccc(C)cc3)C2=O)cc(OC)c1OC,-4.5%[12.7 µM],50.1µM*,-7.5%,-13.5%,-4.2%
CNC(C)Cc1ccc(OC)cc1 (centres undefined),/,-6.0%,/,/,/
C/C(=C/C=C/[C@@H](C)C(=O)O)[C@H]1CN[C@H](C(=O)O)[C@H]1CC(=O)O,?,-10.8%,20.9%,56.2µM*,-1.6%
COC(=O)C1=C(c2ccc3ccccc3c2)C[C@@H]2CC[C@H]1N2C,20.5%[0.501 µM],/,18.4%,-20.0%,-5.4%
O=C(Cc1ccccc1)N1CCN(Cc2cccc(Cl)c2)CC1,20.8%[0.501 µM],-17.7%,?,3.16µM*,?
N#Cc1c(/N=C/c2ccc(O)cc2O)sc2c1C1CCN2CC1,?,4.3%,4.2%,?,-35.7%
COc1ccc(-n2c(O)c(/C=C3\C=Nc4ccc(Br)cc43)c(=O)[nH]c2=O)cc1,-14.5%,-18.5%,9.4%,-13.4%,-12.3%
Cc1ccccc1NC(=O)CCl,4.9%,15.4%,36.1%,-9.1%,0.1%
Cn1cc(C(=O)c2ccccc2)c2ccccc21,-10.4%,14.8%,32.4%,-4.2%,8.2%
